About 83,000 compounds went through this panel and 20% of them were active in at least one assay; those are over-represented in the sample as a whole.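 Activity criterion: percent growth below 10, measured after cells in 96-well plates were exposed to a single compound concentration for 48 hours.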 The source made the active and inactive calls.
Tested on: CAKI-1 renal
Assay: NCI-60 one-dose screen, 48 h (100 = growth as untreated, 0 = no growth, -100 = all killed)
Conditions: 10 µM unless noted

Row | SMILES | growth
1 | O=c1cc(-c2ccccc2)[nH]c2ncc(-c3ccc(F)cc3)n12 | 48.1% (inactive)
2 | N#Cc1cccc(C2C3=C(COC3=O)N(CCO)c3cc4c(cc32)OCO4)c1 (configuration not stated) | 29.7% (inactive)
3 | COC(=O)c1nc(-c2ccccc2)oc1S(=O)(=O)NCC(c1ccc(Cl)cc1)N1CCOCC1 (configuration not stated) | 71.2% (inactive)
4 | CC1(C)CC[C@]2(C(=O)N[C@H](CO)Cc3ccccc3)CC[C@]3(C)C(=CC[C@@H]4[C@@]5(C)CCCNC(C)(C)[C@@H]5CC[C@]43C)[C@@H]2C1 | 77.3% (inactive)
5 | COc1ccc(C(=O)Cn2c(C(=O)c3ccc(OC)cc3)nc3ccccc32)cc1 | 25.4% (inactive)
6 | COc1ccc(C2=CC(c3cc(OC)c(OC)c(OC)c3)n3ncnc3N2)cc1 (configuration not stated) | 21.7% (inactive)
7 | COc1ccc(C(=O)Cn2c(C(=O)c3ccc(Cl)cc3)nc3ccccc32)cc1 | 63.5% (inactive)

— PubChem BioAssay (NCI)
